Inconclusive results are not listed. Activity calls are given as the source filed them. Rule for the calls: active = hit-call score of the fitted dose curve at least 0.9, where 1 is the maximum; inconclusive = response in the unintended direction; inactive = score below 0.9.
System: rainbow trout Peroxisome Proliferator-activated Receptor gamma (PPARg), gene 110528708
Test: ATG_rtPPARg_EcoTox2: Attagene TRANS-FACTORIAL EcoTox-2 HepG2 Assay for rainbow trout Peroxisome Proliferator-activated Receptor gamma (PPARg)
Protocol: ATG_EcoTox2 is a cell-based, multiplexed assay created by modifying the existing Attagene TRANS-FACTORIAL system to include a panel of nuclear receptors from some or all the following species: human (Homo sapiens), african clawed frog (Xenopus laevis), rainbow trout (Oncorhynchus mykiss), japanese medaka (Oryzias latipes), and zebrafish (Danio rerio). The ECOTOX2-FACTORIAL format uses HepG2, a human liver cell line, with measurements taken at 24 hours after chemical dosing in a 24-well plate. ATG_rtPPARg_EcoTox2 is one of 29 assay components calculated in the ATG_EcoTox2 assay. It is designed to make measurements of mRNA induction, a form of inducible reporter, as detected with fluorescence intensity signals by Reverse transcription polymerase chain reaction (RT-PCR) and Capillary electrophoresis technology.The assay endpoint ATG_rtPPARg_EcoTox2 was analyzed in the positive analysis fitting direction relative to DMSO as the negative control and baseline of activity. Using a type of inducible reporter, measures of mRNA for gain-of-signal activity can be used to understand the reporter gene at the transcription factor-level as they relate to the gene PPARg. Furthermore, this assay endpoint can be referred to as a primary readout, because this assay has produced multiple assay endpoints where this one serves a reporter gene function. To generalize the intended target to other relatable targets, this assay endpoint is annotated to the nuclear receptor intended target family, where the subfamily is non-steroidal.
Human liver HepG2 cells are transiently transfected with multiple reporter transcription units (MRTUs) in 6-well plates using FuGene 6 reagent (Roche; 3 ml FuGene/1 mg DNA). The MRTU constructs are regulated by a cis-regulating element (promoter). Each RTU expresses a GAL4-UAS that regulates the transcription of a nearby target reporter gene sequence. A major difference between the CIS and TRANS system is that in CIS activities of endogenous TFs are measured, whereas the TRANS assay evaluates changes in activities of exogenous, chimeric NR-Gal4 proteins. […] At the end of 24 hour incubation, total RNA was isolated using TriZol reagent (Invitrogen). The isolated RNA is then reverse-transcribed using oligo(dT) primer and Mo-MLV reverse transcriptase (Invitrogen) with DNAse I (Ambion) treatment for 30 min. The one-tenth of the produced cDNA was amplified by PCR using Taq DNA polymerase (Invitrogen) and two reporter sequence-specific primers. […] The fragments were purified using Qiaquick PCR columns (Qiagen), analyzed on an ABI 3130xL genetic analyzer (Applied Biosystems) with peak positions identified by using a set of X-rhodamine (ROX)-labeled MapMarker1000 molecular weight standards (BioVentures). […]

Structure (SMILES)	outcome
CC(C)(Oc1ccc(Cl)cc1)C(=O)O	inactive
CC(C)OC(=O)C(C)(C)Oc1ccc(C(=O)c2ccc(Cl)cc2)cc1	inactive
C[C@]12C=CC(=O)C=C1CC[C@@H]1[C@@H]2C(=O)C[C@@]2(C)[C@H]1CC[C@]2(O)C(=O)CO	inactive
Cc1ccc(C)c(OCCCC(C)(C)C(=O)O)c1	inactive

Reference: PubChem BioAssay AID2284352 (EPA ToxCast)
